Compounds with a hit are over-represented: about 1.4% of the library has one in this group of screens.
Mtb MenB inh – inhibitors of Mycobacterium tuberculosis MenB enzyme; P9WNP5; MenB enzyme assay, absorbance read-out; inhibition, % (concentration not given with the values); 0.43% of 100,000 active; AID 540299; in the data active = inhibition above about 21%, passing the limit was not always enough
Polio RdRp inh – inhibitors of poliovirus RNA polymerase binding and polymerization | % elongation, % (compound at 16.7 µg/mL) | 0.66% of 150,000 active | poliovirus polymerase elongation, fluorescence polarization; stronger effect = lower value | P03300 | AID 588519; in the data active = % elongation below about 90%
AID504770 – growth inhibitors of E. coli YBA685 in a screen for V. cholerae RctB (chromosome II replication) inhibitors | E. coli YBA685 rctB-dependent plasmid, OD600 growth, 3 h; stronger effect = lower value | 0.27% of 130,000 active | z-score (concentration not given with the values); in the data active = z-score below about -2, passing the limit was not always enough
Mtb MbtI inh – blocks the Mycobacterium tuberculosis siderophore enzyme MbtI; P9WFX0; purified MbtI enzyme, fluorescence intensity read-out; inhibition, % (concentration not given with the values); 0.89% of 100,000 active; AID 493033; in the data active = inhibition mostly above about 56%, no sharp cut-off; inactive = mostly below about 77%
Target sequence (P9WFX0 whole entry, looked up): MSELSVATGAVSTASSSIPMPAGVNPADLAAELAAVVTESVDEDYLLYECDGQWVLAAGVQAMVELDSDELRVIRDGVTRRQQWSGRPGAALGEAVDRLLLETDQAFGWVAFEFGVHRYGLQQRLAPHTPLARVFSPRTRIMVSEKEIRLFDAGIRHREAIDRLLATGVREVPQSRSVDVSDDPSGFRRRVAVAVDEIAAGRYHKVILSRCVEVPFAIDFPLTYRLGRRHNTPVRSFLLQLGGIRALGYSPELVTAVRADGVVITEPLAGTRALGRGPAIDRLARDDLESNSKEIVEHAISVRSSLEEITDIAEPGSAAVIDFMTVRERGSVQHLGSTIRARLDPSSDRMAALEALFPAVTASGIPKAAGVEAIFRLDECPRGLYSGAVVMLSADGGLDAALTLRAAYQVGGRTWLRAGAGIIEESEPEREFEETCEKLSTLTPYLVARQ
Large screens that a line does not name were inactive.

O=C(COC(=O)/C=C/c1ccccc1)Nc1c(F)cccc1F	none (no result: Mtb MenB inh)
O=C(CSc1nnc(-c2cc3ccccc3[nH]2)n1-c1ccccc1)N1CCNC1=O	Polio RdRp inh 58.0
CC(=C/C(=O)O)/C=C/c1ccccc1	none
CCN(CC)c1ccc(C=C2C(=O)OC(c3ccccc3)OC2=O)cc1 (centres undefined)	none (no result: Mtb MbtI inh)
Cc1ccc(NC(=O)CSc2nc(=O)n(Cc3ccco3)c3c2CCC3)cc1F	Polio RdRp inh 76.0 (no result: Mtb MenB inh, AID504770, Mtb MbtI inh)
O=C(NC1(O)C(=O)c2ccccc2C1=O)c1cnn(-c2ccccc2)c1C(F)(F)F	Polio RdRp inh 48
O=C(CC(NCCN1CCOCC1)C(=O)O)Nc1ccc2ccccc2c1 (centres undefined)	none
COC(=O)c1c(NC(=S)NCc2ccco2)sc2c1CCC2	Mtb MbtI inh 61
O=C1C=CC(=O)N1c1ccc2c(c1)OCO2	AID504770 -2.05, Mtb MbtI inh 98.8
COc1ccc(-c2nc3scc(CCNC(=O)c4ccccc4)n3n2)cc1	none
Cc1ccccc1Nc1cc2ccccc2c(=O)[nH]1	AID504770 -3.95 (no result: Mtb MenB inh, Polio RdRp inh)
O=C(/C=c1\[nH]c(=O)/c(=C\c2ccsc2)s1)c1ccco1	Mtb MbtI inh 98
C=CCC(NC(C)c1ccco1)c1ccccc1 (centres undefined)	none
Nc1ccc2c(c1)C(=O)N(CC1CCCO1)C2=O (centres undefined)	none
Cc1cc(C(F)(F)F)n(-c2nc(CCl)cs2)n1	none (no result: Mtb MenB inh, Polio RdRp inh, Mtb MbtI inh)
COc1ccc(NC(=O)Cn2ccn(Cc3ccccc3)c(=O)c2=O)cc1	none
N#Cc1nccnc1S(=O)(=O)c1cccs1	AID504770 -7.85 (no result: Mtb MenB inh, Polio RdRp inh, Mtb MbtI inh)
O=S(=O)(c1ccc(N2CCC(CNc3nc4ccccc4s3)CC2)cc1)N1CCOCC1	Mtb MenB inh 39
CCn1ncc(C2=NOC(C(=O)N3CCCc4ccccc43)C2)c1C (centres undefined)	none
COc1cccc(OCC(=O)Oc2ccc(C(=O)c3ccccc3)cc2)c1	none (no result: Mtb MenB inh, Polio RdRp inh, Mtb MbtI inh)
Cc1ccc(S(=O)(=O)N2CCOCC2)c(C)c1	none
O=S(=O)(c1ccc(I)cc1)N1CCCCCC1	none
CN(C)C(=O)ONC(=O)Cc1ccccc1	AID504770 -3.9 (no result: Mtb MenB inh, Polio RdRp inh, Mtb MbtI inh)
COc1cccc(CN(C)C(=O)c2ccc3c(c2)NC(=O)CS3)c1	none
CCC(c1nnc(SCC(=O)NCCc2ccc(Cl)cc2Cl)o1)N(C)C (centres undefined)	Mtb MbtI inh 78.6
N#Cc1c(NCSCc2ccccc2)sc2c1CCCCC2	Polio RdRp inh 69 (no result: Mtb MbtI inh)
Clc1ccc(Nc2nc(Nc3cccc(Cl)c3)nc(N3CCOCC3)n2)cc1	none
Cc1cc(C)c2c(-n3cccc3)n[nH]c2n1	none (no result: Mtb MenB inh, Polio RdRp inh, Mtb MbtI inh)
N[C@@H]1C[C@H]1c1ccccc1	Mtb MenB inh 36 (no result: AID504770)
S=c1[nH]nc(-c2ccccc2)n1-c1ccccc1	none
COc1ccc(/C=C2\SC(=O)NC2=S)cc1OC	Mtb MbtI inh 63.6
Cc1ccccc1N1C(=O)C(O)C(O)C1=O (centres undefined)	none (no result: Mtb MenB inh, Polio RdRp inh)
CCN(CC)S(=O)(=O)c1ccc(NC(=O)C2CC(O)CN2S(=O)(=O)c2ccc(OC)cc2)cc1 (centres undefined)	none
Cc1ccc(NNC(=S)NC(=O)C2CC2)c(C)c1	Mtb MbtI inh 94.6
CCn1cc(C(=O)O)c(=O)c2cnc(N3CCN(C(=S)NCc4ccccc4)CC3)nc21	AID504770 -3.4
Cc1onc(-c2c(Cl)cccc2Cl)c1NC(=O)N/N=C/c1ccccn1	none
Clc1ccc(CCN2COc3cc4c(cc3C2)OCO4)c(Cl)c1	none
CCN(CC)CCOC(=O)c1ccc(NC(=O)c2cc3cccc(OC)c3oc2=O)cc1	Polio RdRp inh 90 (no result: Mtb MenB inh, AID504770, Mtb MbtI inh)
CCC(C)n1c(=O)[nH]c2c1c(=O)n(C)c(=O)n2C (centres undefined)	none (no result: Mtb MenB inh, Polio RdRp inh)
CC1COC2=C(N3CCN(C)CC3)C(F)=CC3C(=O)C(C(=O)O)=CN1C23 (centres undefined)	AID504770 -6.4
Cc1ccccc1NC(=S)Nc1ccc(C#N)cc1	none
CCc1cc2c(C)cc(=O)oc2cc1OCC(=O)NCC1CCCCC1	none (no result: Mtb MenB inh)
Cc1ccc(-n2sc3ccccc3c2=O)cc1	Mtb MbtI inh 101.5
COc1ccc(-c2nc3c(=O)n(C)c(=O)nc-3n(C)n2)cc1OC	none (no result: Mtb MenB inh, Polio RdRp inh)
CC(=O)Oc1cc2oc(=O)cc(-c3ccccc3)c2cc1Cl	none (no result: Mtb MenB inh, Polio RdRp inh, Mtb MbtI inh)
Cc1ccc(C(=O)O)o1	none (no result: Mtb MenB inh)
CC(CO)(CO)NC(=S)Nc1ccc(F)c(Cl)c1	Mtb MbtI inh 55.4
CC(C)(C)Cc1cc(N)on1	AID504770 -2.05
O=C1C(c2cc(Cl)cc(Cl)c2)=C(O)c2ccccc21	Mtb MbtI inh 89
O=C(Cn1nc(Cc2ccncc2)c2ccccc2c1=O)NCCC1=CCCCC1	AID504770 -2.25 (no result: Mtb MenB inh, Polio RdRp inh, Mtb MbtI inh)
O=C(CC(C(=O)O)c1cccc(Cl)c1)c1ccccc1 (centres undefined)	none (no result: Mtb MenB inh, Polio RdRp inh, Mtb MbtI inh)
CCN(CC)c1ccc(C=C2C(=O)OC3(CCCC3)OC2=O)cc1	Mtb MbtI inh 72
O=C(O)c1coc(=O)c(Br)c1	AID504770 -4.7 (no result: Mtb MenB inh, Polio RdRp inh)
O=c1cc[nH]cc1-c1ccc(Cl)cc1	none
COC(=O)c1cc(-c2ccco2)nc2c1cnn2Cc1ccc2c(c1)OCO2	Polio RdRp inh 71
COC(=O)c1cnc(NN2C(=O)C=C(C)C2=O)nc1C(F)(F)F	Mtb MbtI inh 53
CC(O)c1nc2ccccc2s1 (centres undefined)	none
Cc1cccc(-n2c(-c3ccco3)nc3ccccc3c2=O)c1	Mtb MbtI inh 59
Cc1ccc(C)c(SCC(=O)NC(C)C(c2cccs2)N2CCCC2)c1 (centres undefined)	none (no result: Mtb MenB inh)
COc1cccc(C(=O)CS)c1	Mtb MbtI inh 87
COc1ccc(-c2oc3ncn4nc(COc5ccc(Cl)cc5)nc4c3c2-c2ccc(OC)cc2)cc1	Polio RdRp inh 55 (no result: Mtb MenB inh, AID504770, Mtb MbtI inh)
CSc1nn(C)c2cnn(C)c(=O)c12	Polio RdRp inh 55
CCOC(=O)c1sc(N)c(C(=O)OCC)c1C	Polio RdRp inh 79 (no result: Mtb MbtI inh)
Cc1nnc(SCC(=O)NCCN2CCOCC2)c2nn(-c3ccccc3)c(C)c12	none
O=C(Nc1cc(C(F)(F)F)cc(C(F)(F)F)c1)C(=S)NCCNc1cccc2ccccc12	Polio RdRp inh 71 (no result: Mtb MbtI inh)
CC(C)n1cc(C(=O)O)cn1	none
CC1(C)Cc2c(C#N)c(N)sc(=S)c2CO1	none
C#CCSc1n[nH]c(-c2ccccc2)n1	Mtb MbtI inh 82.7
C=CCN(CC=C)C(=O)C[n+]1ccc(C(N)=O)cc1	AID504770 -4
COc1ccc(NS(=O)(=O)c2ccc3oc(SC)nc3c2)cc1	Polio RdRp inh 82.0, Mtb MbtI inh 91.8
O=c1[nH]c(=S)[nH]c(O)c1-c1ccccc1	Mtb MbtI inh 85
O=C(O)Cn1c2c(c3ccccc31)CSc1ccc(Cl)cc1-2	Mtb MbtI inh 95.6
CC(=O)OC(OC(C)=O)C12C=CC(O1)C1C(=O)N(c3ccccc3-c3ccccc3)C(=O)C12 (centres undefined)	Mtb MbtI inh 90
CC(Oc1ccccc1)C(=O)N1CCCC1 (centres undefined)	none
O=C(NCCN1CCOCC1)N1CCNC1=O	none
CCc1cc(=O)oc2cc(O)cc(O)c12	Mtb MenB inh 47.4
Cc1ccc(C(=O)CC(NCCN2CCOCC2)C(=O)O)cc1 (centres undefined)	Mtb MenB inh 32.9 (no result: Mtb MbtI inh)
CC1COc2c(N3CCN(C)CC3)c(F)cc3c(=O)c(C(=O)OCc4ccccn4)cn1c23 (centres undefined)	AID504770 -4.6
CC(=O)N1C(O)CCN1c1ccccc1 (centres undefined)	none
CC(C)C(=O)N=C1SC2CS(=O)(=O)CC2N1c1ccccc1 (centres undefined)	none

Source: PubChem (ICCB-Longwood Screening Facility, Harvard Medical School)
